Assay [1] addresses Glucocorticoid receptor (Homo sapiens) (UniProt P04150). Nature of the assay: GR-EFC Redistribution (AID 451; calls by dose curve; also: potency is read from the fitted curve at half-maximal effect). The conditions noted are these: CHO-K1 GR-EFC translocation, beta-gal luminescence, 2 h. A digest of the protocol:
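CHO-K1 cells stably expressing nuclear-localized β-gal enzyme acceptor and GR fused C-terminally to the enzyme donor fragment; ligand-driven nuclear translocation restores β-gal by complementation. Compounds titrated up to 46 uM final, 2 h at 37 °C; luminescence read.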

The target of assay [2] is Mitogen-activated protein kinase 10 (Mus musculus) (UniProt Q61831). Nature of the assay: JNK3 AlphaScreen Assay (AID 530; active = well fitted curve in either direction with a large enough effect, not every such curve was filed as active;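 also: kinase came from lysate of stimulated human HepG2 cells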). To be noted: JNK3 lysate, c-Jun phosphorylation; series mostly up to 57.1 µM. The essentials: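 JNK3 came from HepG2 lysates pre-activated with IL-1beta and TNF-alpha and phosphorylated biotinylated GST-cJun (1-79) at 10 uM ATP, pH 7.6, room temperature. Compounds were titrated. AlphaScreen signal used anti-phospho-cJun (Ser73) antibody.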

For assay [3], the target named is 3',5'-cyclic-AMP phosphodiesterase 4B (Homo sapiens) (UniProt Q07343). Nature of the assay: qHTS Assay for Inhibitors of PDE-IV (AID 607; active = well fitted activation curve with a large enough effect in the main read-out, with a control signal flat, not every such curve was filed as active). The conditions noted are these: HEK293 ACTOne CNG channel cells, membrane potential fluorescence; series mostly up to 22.9 µM. The essentials:
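Live HEK293 cells with a modified cyclic nucleotide-gated (CNG) channel report intracellular cAMP via membrane-potential dye fluorescence (ex 535/em 590 nm). Endogenous PDE-IV was targeted. Compounds were tested at up to 22.9 uM final; RO 20-1724 100 uM served as control.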

Assay [4] concerns the target Cytochrome P450 2C9 (Homo sapiens) (UniProt P11712). The assay can be described thus: qHTS Assay for Inhibitors and Substrates of Cytochrome P450 2C9 (AID 883). Also: nearly all actives have a fitted effect of over 60% in size. Also: potency is read from the fitted curve at half-maximal effect. The conditions noted are these: recombinant CYP2C9, luciferin-H luminescence, 60 min; series mostly up to 57.1 µM. A digest of the protocol: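 Human CYP2C9 (10nM) hydroxylated Luciferin-H (100uM, at its KM) to luciferin in 25mM KPO4. Compound was preincubated 10 min at 37C, then NADPH regeneration started a 60 min reaction at 37C. Luminescence was read after detection reagent, normalized to 57uM sulphaphenazole.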
(In general: Quantitative high-throughput screening tests each substance at several concentrations.)

The target of assay [5] is Cytochrome P450 2D6 (Homo sapiens) (UniProt P10635). Nature of the assay: qHTS Assay for Inhibitors and Substrates of Cytochrome P450 2D6 (AID 891).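 Also: luciferin methyl ether substrate demethylated by CYP2D6 with NADPH regeneration; nearly all actives have a fitted effect of over 60% in size.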 The conditions noted are these: recombinant CYP2D6, luciferin-ME EGE luminescence; series mostly up to 57.1 µM. A digest of the protocol:
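Human CYP2D6 (5 nM) with 30 uM Luciferin-ME EGE (at Km) in 100 mM KPO4, compound preincubated 10 min, then NADPH regeneration system for 60 min at room temperature. Luciferin read by luminescence; normalized to 1.43 uM quinidine.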

The target of assay [6] is Cytochrome P450 2C19 (Homo sapiens) (UniProt P33261). The assay can be described thus: qHTS Assay for Inhibitors and Substrates of Cytochrome P450 2C19 (AID 899). Also: nearly all actives have a fitted effect of over 60% in size. To be noted: recombinant CYP2C19, luciferin-H EGE luminescence; series mostly up to 57.1 µM. A digest of the protocol:
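Human CYP2C19 (5nM) with Luciferin-H EGE at 10uM (its KM) in 50mM KPO4 was preincubated with compound for 10 min at 37C. NADPH regeneration started a 60 min 37C reaction. Luciferin was read by luminescence, normalized to 57uM ketoconazole.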

In assay [7] the target is Tyrosyl-DNA phosphodiesterase 1 (Homo sapiens) (UniProt Q9NUW8). Nature of the assay: Confirmation Assay for Inhibitors of Tyrosyl-DNA Phosphodiesterase (TDP1) (AID 489007). Also: potency is read from the fitted curve at half-maximal effect; nearly all actives have a fitted effect of over 40% in size. The conditions noted are these: recombinant human TDP1 enzymatic activity, dose-response. A digest of the protocol:
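Recombinant E. coli-expressed Tdp1 (1 nM final) was preincubated with compounds 15 min at room temperature, then reacted 5 min with 15 nM 5'-biotin/3'-phosphotyrosine-FITC DNA substrate; cleavage read as loss of AlphaScreen signal (10 ug/ml beads, 10 min).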

In assay [8] the target is Glucocorticoid receptor (Homo sapiens) (UniProt P04150). The assay can be described thus: GR-GFP Redistribution (AID 450;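 active = compounds whose dose series gives a full or clear partial fitted curve of increased nuclear translocation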; also: potency is read from the fitted curve at half-maximal effect). The conditions noted are these: U2OS GR-GFP nuclear translocation, laser cytometry, 2 h; series mostly up to 20.6 µM.

Values without a mark were called inactive. Inconclusive results are not listed. Activity calls are given as the source filed them. Unless noted, calls follow the shape of the dose curve; as a rule, active = well fitted curve in the direction sought with a large enough effect; inconclusive = small, poorly fitted or top-dose-only effect, or another doubt; inactive = no such curve, though single readings can be large; an effect the other way counts as inactive or inconclusive.

Sequence of Cytochrome P450 2D6 (Homo sapiens) (P10635 whole entry, looked up): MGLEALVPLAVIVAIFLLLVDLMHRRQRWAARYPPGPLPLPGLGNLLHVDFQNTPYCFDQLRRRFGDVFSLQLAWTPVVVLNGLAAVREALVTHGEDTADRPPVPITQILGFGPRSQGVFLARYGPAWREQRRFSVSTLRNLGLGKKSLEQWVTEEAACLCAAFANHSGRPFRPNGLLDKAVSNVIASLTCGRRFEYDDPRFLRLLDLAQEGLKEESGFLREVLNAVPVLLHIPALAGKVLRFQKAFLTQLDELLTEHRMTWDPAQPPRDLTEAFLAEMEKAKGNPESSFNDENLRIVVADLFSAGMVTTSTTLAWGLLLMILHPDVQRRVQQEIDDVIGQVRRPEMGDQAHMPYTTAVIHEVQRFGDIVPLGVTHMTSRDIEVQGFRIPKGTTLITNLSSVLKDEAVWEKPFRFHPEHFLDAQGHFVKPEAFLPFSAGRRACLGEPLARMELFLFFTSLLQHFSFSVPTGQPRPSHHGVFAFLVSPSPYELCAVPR
Sequence of 3',5'-cyclic-AMP phosphodiesterase 4B (Homo sapiens) (Q07343 whole entry, looked up): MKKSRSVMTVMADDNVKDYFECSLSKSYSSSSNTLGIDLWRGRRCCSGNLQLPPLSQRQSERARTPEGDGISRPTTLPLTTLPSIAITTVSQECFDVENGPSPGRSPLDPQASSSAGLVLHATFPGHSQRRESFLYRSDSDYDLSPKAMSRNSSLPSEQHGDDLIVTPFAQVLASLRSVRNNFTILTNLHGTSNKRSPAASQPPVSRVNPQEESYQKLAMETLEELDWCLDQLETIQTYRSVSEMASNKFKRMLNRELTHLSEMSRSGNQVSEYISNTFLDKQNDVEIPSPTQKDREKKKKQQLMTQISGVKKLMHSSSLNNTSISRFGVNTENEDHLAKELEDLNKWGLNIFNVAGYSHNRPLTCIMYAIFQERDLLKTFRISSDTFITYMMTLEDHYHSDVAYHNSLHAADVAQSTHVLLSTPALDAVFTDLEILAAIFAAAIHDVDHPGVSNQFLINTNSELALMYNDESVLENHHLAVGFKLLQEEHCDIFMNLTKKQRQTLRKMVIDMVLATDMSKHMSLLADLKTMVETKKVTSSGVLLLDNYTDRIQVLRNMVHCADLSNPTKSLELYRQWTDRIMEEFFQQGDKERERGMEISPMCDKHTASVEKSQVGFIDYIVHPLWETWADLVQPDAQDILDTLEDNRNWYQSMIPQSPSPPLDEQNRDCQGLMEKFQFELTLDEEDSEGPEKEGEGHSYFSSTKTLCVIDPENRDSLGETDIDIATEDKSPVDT
Sequence of Glucocorticoid receptor (Homo sapiens) (P04150 whole entry, looked up, the tested form may be a part): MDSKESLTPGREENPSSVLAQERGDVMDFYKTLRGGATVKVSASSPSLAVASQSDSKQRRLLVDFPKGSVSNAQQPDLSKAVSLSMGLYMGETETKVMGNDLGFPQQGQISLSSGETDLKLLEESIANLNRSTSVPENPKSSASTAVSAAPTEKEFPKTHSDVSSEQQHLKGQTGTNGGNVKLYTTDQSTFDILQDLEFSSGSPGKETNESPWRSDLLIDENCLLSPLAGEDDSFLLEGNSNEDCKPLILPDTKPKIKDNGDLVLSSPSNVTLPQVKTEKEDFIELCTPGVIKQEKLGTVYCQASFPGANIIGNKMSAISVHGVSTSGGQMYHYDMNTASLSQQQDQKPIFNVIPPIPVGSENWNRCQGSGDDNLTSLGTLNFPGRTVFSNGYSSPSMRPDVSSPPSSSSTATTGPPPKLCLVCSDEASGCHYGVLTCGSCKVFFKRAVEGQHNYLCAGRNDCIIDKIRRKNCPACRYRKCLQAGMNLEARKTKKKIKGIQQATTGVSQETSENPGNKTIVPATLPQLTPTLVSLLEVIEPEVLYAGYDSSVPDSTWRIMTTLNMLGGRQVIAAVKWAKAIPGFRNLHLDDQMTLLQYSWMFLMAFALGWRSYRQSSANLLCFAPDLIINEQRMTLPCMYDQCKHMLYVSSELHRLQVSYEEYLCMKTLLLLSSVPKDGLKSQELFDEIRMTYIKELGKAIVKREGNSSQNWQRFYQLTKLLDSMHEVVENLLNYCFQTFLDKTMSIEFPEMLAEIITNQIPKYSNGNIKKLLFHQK
Sequence of Cytochrome P450 2C9 (Homo sapiens) (P11712 whole entry, looked up): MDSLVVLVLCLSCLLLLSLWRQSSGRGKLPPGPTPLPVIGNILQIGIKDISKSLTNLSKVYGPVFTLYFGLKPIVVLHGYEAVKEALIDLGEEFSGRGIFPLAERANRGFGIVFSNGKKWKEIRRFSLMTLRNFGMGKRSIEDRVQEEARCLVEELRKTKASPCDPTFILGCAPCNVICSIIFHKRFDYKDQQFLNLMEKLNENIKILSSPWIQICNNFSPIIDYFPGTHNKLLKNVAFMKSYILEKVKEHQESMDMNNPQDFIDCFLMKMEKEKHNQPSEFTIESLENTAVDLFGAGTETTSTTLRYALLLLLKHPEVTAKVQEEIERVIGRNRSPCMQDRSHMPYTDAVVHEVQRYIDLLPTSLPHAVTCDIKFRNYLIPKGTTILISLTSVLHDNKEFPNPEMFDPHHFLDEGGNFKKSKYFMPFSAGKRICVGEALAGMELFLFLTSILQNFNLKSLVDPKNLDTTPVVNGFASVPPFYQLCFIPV
Sequence of Cytochrome P450 2C19 (Homo sapiens) (P33261 whole entry, looked up): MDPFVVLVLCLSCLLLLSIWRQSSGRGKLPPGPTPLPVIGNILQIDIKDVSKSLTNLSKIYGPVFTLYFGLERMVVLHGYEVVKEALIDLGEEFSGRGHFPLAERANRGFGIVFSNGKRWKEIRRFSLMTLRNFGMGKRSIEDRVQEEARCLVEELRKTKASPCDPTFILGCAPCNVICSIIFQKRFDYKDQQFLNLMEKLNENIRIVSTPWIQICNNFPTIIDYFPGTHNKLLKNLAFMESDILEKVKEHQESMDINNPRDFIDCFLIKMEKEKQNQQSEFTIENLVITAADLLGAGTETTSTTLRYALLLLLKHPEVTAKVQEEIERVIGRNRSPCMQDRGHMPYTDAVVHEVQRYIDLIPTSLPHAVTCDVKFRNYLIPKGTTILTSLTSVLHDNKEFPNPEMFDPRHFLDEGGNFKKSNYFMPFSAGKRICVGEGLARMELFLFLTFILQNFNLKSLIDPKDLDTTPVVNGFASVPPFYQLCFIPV
Sequence of Tyrosyl-DNA phosphodiesterase 1 (Homo sapiens) (Q9NUW8 whole entry, looked up): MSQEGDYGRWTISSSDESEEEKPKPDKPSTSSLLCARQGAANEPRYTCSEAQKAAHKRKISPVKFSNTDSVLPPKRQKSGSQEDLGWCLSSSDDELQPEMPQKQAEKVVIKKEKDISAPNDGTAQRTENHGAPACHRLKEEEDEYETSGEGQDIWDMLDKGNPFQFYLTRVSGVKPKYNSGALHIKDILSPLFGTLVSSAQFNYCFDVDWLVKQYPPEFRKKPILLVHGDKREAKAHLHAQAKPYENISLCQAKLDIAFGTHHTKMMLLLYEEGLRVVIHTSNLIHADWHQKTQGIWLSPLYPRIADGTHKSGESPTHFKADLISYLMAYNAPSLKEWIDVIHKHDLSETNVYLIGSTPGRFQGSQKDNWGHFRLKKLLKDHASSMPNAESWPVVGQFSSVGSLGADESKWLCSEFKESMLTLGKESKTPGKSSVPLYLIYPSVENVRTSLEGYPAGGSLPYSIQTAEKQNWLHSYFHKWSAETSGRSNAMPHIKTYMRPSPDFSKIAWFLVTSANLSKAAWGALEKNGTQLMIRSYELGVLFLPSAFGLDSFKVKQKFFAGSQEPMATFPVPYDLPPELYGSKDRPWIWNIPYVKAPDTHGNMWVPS

Consider `CC(C)C[C@@H](CC(=O)N[C@@H](CCC(=O)O)CC(=O)O)NC(=O)[C@@H]1CNCC[C@H]1NC(=O)C[C@H](CCCN)NC(=O)C[C@H](Cc1c[nH]c2ccccc12)NC(=O)[C@@H]1CCCC[C@H]1N`, for which the Potency in assay [1] is more than 46 µM. Moreover, the Potency entry in assay [2], in assay [3], in assay [4], in assay [5] and in assay [6] was “inactive” in each case.
`COc1ccccc1C1CN(c2ccccc2)N=C1c1cccs1` (configuration not stated): the Potency in assay [7] was 25.1 µM (active).
Regarding `NCCC[C@@H](CC(=O)N[C@@H]1CCNC[C@H]1C(=O)N[C@H](CC(=O)N[C@@H](CCC(=O)O)CC(=O)O)Cc1ccccc1)NC(=O)C[C@H](Cc1ccccc1)NC(=O)[C@@H]1CCCC[C@H]1N`, in assay [1], the Potency is more than 46 µM. The Potency entry in assay [2], in assay [3], in assay [4], in assay [5] and in assay [6] was “inactive” each time.
For `CC(C)[C@@H](CC(=O)N[C@@H]1CCCC[C@H]1C(=O)N[C@H](CC(=O)N[C@@H](CCC(=O)O)CC(=O)O)Cc1ccccc1)NC(=O)C[C@H](Cc1ccccc1)NC(=O)[C@@H]1CNCC[C@H]1N`, the Potency in assay [1] is more than 46 µM. Also, the Potency entry in assay [2], in assay [3], in assay [5] and in assay [6] was “inactive” each time.
Take `CC(C)[C@@H](CC(=O)N[C@@H]1CCCC[C@H]1C(=O)N[C@H](CC(=O)N[C@@H](CCC(=O)O)CC(=O)O)Cc1ccccc1)NC(=O)C[C@H](Cc1ccccc1)NC(=O)[C@@H]1CCCC[C@H]1N`: the Potency in assay [1] is more than 46 µM. Besides, the Potency entry in assay [2] and in assay [5] was “inactive” throughout.
`CC(C)C[C@@H](CC(=O)N[C@@H](CCCN)CC(=O)N[C@@H]1CCNC[C@H]1C(=O)N[C@H](CC(=O)N[C@@H](CCC(=O)O)CC(=O)O)Cc1ccccc1)NC(=O)[C@@H]1CCCC[C@H]1N`: the Potency in assay [1] is more than 46 µM. Moreover, the Potency result in assay [3], in assay [4] and in assay [6] was “inactive” in each case.
As for `CC(C)C[C@@H](CC(=O)N[C@@H](CCC(=O)O)CC(=O)O)NC(=O)[C@@H]1CCCC[C@H]1NC(=O)C[C@H](CCCN)NC(=O)C[C@H](Cc1c[nH]c2ccccc12)NC(=O)[C@@H]1CCCC[C@H]1N`, in assay [1], the Potency is more than 46 µM. Also, the Potency entry in assay [2], in assay [3], in assay [4], in assay [5] and in assay [6] was “inactive” throughout.
For the molecule `C=C[C@@]1(C)C=C2CC[C@@H]3[C@](C)(CCC[C@@]3(C)C(=O)O)[C@H]2CC1`, the Potency is more than 46 µM in assay [8] and 6.31 µM (active) in assay [4]. The Potency entry in assay [2], in assay [3] and in assay [5] was “inactive” each time.
`Cc1nnc(NC(=O)CSc2ccc(-c3ccco3)nn2)s1`: the Potency in assay [7] is 14.1 µM (active).
On the same count and under the same terms, the value for `Cc1ccc2nc(-c3ccncc3)cc(C(=O)Nc3ccc(OC(F)F)cc3)c2c1` was 70.8 µM (active); that for `Nc1ccc(Nc2ccccc2)c(S(=O)(=O)O)c1` was 7.94 µM (active).
Turning to `O=C(COC(=O)c1cc2c(s1)CCC2)Nc1ccc(F)cc1`, the Potency in assay [7] was 12.6 µM (active).
On the same count and under the same terms, the result for `Cc1cc(C(=O)O)ccc1-c1ccc(/C=C2\NC(=O)N(Cc3ccc(F)cc3)C2=O)o1` reads 4.47 µM (active); that for `Cc1ccc(S(=O)(=O)N(CC(=O)O)Cc2ccco2)cc1`, 20 µM (active).
Consider `COc1ccc(N2Cc3cccc(C(=O)O)c3C2=O)cc1`, for which the Potency in assay [7] is 2.51 µM (active).
For the molecule `O=C(O)C1C2C=CC3(O2)C1C(=O)N1c2ccccc2C2OCCC2C13` (configuration not stated), the Potency in assay [7] was 35.5 µM (active).
The same measure, in the same setting: the value for `COc1ccc(-n2c(NC(=O)c3ccc(Br)o3)c(C#N)c3nc4ccccc4nc32)cc1` was 100 µM (active); that for `Oc1ccc(/C=N/N2CCOCC2)c(O)c1O` was 100 µM (active); that for `CC(C)CN(C(=O)COC(=O)c1cc2c(s1)CCC2)C1CCS(=O)(=O)C1` (configuration not stated) was 44.7 µM (active).

These data come from PubChem BioAssay (NCATS).
